The text below walks through data of PubChem BioAssay (NCATS).

A short description of experiment [1]: qHTS profiling of the MIPE4 collection as inhibitors of Plasmodium falciparum (3D7) proliferation (AID 743344).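 Note: scaled between DMSO vehicle wells and 0.29 µM artemisinin as full inhibition.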 The settings on record: P. falciparum 3D7 in erythrocytes, SYBR Green DNA fluorescence, 72 h; at 28.5 µM unless noted. A digest of the protocol:
(§1)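 Parasite DNA was quantified by SYBR Green I fluorescence (ex 485, em 535 nm) after overnight lysis in saponin/Triton buffer at room temperature. Cultures at 0.3% parasitemia and 2.5% hematocrit were first exposed to compound for 72 h at 37 C; signals were normalised to artemisinin (0.29 uM) and vehicle wells.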
(qHTS replaces the single test concentration by a dilution series.)

Experiment [2] in a line: qHTS profiling of the MIPE4 collection as inhibitors of Plasmodium falciparum (DD2) proliferation (AID 743345). The settings on record: P. falciparum Dd2 in erythrocytes, SYBR Green DNA, 72 h; at 28.5 µM unless noted. In a few lines:
as §1

Experiment [3] is described as follows: qHTS profiling of the MIPE4 collection as inhibitors of Plasmodium falciparum (DD2) proliferation (Rep 2) (AID 743346). The settings on record: P. falciparum Dd2 in erythrocytes, SYBR Green DNA, 72 h; at 28.5 µM unless noted. In a few lines:
as §1

Experiment [4] can be described thus: qHTS profiling of the MIPE4 collection as inhibitors of Plasmodium falciparum (HB3) proliferation (AID 743347).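 Note: plate controls were DMSO vehicle wells for no effect and artemisinin wells for full effect.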 The settings on record: P. falciparum HB3 in erythrocytes, SYBR Green DNA, 72 h; at 28.5 µM unless noted. A digest of the protocol:
as §1

Experiment [5] in a line: High-throughput drug toxicity screening in the BPDCN cell line Gen2.2 (AID 1224824).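 Note: cells exposed to compounds for 48 h before reading.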 The settings on record: Gen2.2 BPDCN cells; at 45.8 µM (top of the series) unless noted. A digest of the protocol: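 Seed 500 exponentially growing Gen2.2 cells/well; add compounds by pin tool; incubate 48 h, 37 °C, 5% CO2; add CellTiter-Glo, 15 min RT; read luminescence. % activity vs DMSO (100%) and bortezomib (0%).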

A short description of experiment [6]: High-throughput drug toxicity screening in the BPDCN cell line Cal-1 (AID 1224825). The settings on record: Cal-1 BPDCN cell viability, qHTS; at 45.8 µM (top of the series) unless noted. In a few lines: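 CellTiter-Glo luminescence after 48 h compound exposure; percent activity scaled with DMSO as 100% and bortezomib (9.2 uM final) as 0%. Cal-1 cells seeded at 500/well in RPMI, 10% FBS, no phenol red.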

Experiment [7] is described as follows: qHTS assay for measurement of the activity of small molecule inhibitors on Zika virus induced Caspase-3 activity in human iPSC derived neural progenitor cells (hNPCs) (AID 1224857; active = well fitted inhibition curve with a large enough effect; note: % of control where 0% means no effect; nearly all actives have a fitted effect of over 65% in size). A digest of the protocol: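 Zika virus (2 FFU/cell) infection of human iPSC-derived NPCs, 6 h, following 1 h compound preincubation. Read-out: Caspase-Glo 3/7 luminescence.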
Experiment [8] can be described thus: qHTS assay for measurement of the activity of small molecule inhibitors on Zika virus induced Caspase-3 activity in human astrocytoma cells (AID 1224859; active = well fitted inhibition curve with a large enough effect;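 note: plate controls were ZIKV-infected untreated cells for no effect and uninfected cells for full effect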). A digest of the protocol:
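Caspase activation in ZIKV-infected SNB-19 cells (2 FFU/cell, 6 h) measured by Caspase-Glo 3/7 luminescence after 30 min RT; compound pre-incubated 1 h; normalised to uninfected and infected controls.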

Experiment [9] in a line: qHTS Screen of the MIPE 4.0 Collection Against Ewings Sarcoma (RDES) (AID 1259252; active = well fitted inhibition curve with a large enough effect; note: nearly all actives have a fitted effect of over 35% in size; note: potency is the fitted concentration of half-maximal effect). A digest of the protocol: (§2)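 Dose series incubated 48 h with cells in RPMI plus 5% FBS, glutamine and penicillin/streptomycin; cell viability then quantified via CellTiter-Glo.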
Experiment [10] can be described thus: qHTS Screen of the MIPE 4.0 Collection Against Ewings Sarcoma (TC71) (AID 1259253; active = well fitted inhibition curve with a large enough effect; note: nearly all actives have a fitted effect of over 40% in size; note: potency is the fitted concentration of half-maximal effect). In a few lines:
as §2

Experiment [11] in a line: qHTS Screen of the MIPE 4.0 Collection Against Ewings Sarcoma (TC32) (AID 1259256; active = well fitted inhibition curve with a large enough effect; note: nearly all actives have a fitted effect of over 45% in size; note: potency is the fitted concentration of half-maximal effect). In a few lines:
as §2

Records with an inconclusive call do not appear. Calls of active or inactive are those of the source. Unless noted, the rule behind the calls is not given here.

For `COc1cc(Nc2nc3ccccc3nc2NS(=O)(=O)c2ccc(NC(=O)c3ccc(C)c(OC)c3)cc2)cc(OC)c1`, the parasite growth, % of DMSO control in experiment [1] was found to be 42%. Further, the parasite growth remaining, % of DMSO control (lower = more inhibition) in experiment [2] worked out at 40.5%. Besides, the parasite growth, % of control (lower = inhibition) in [3] worked out at 32.8%. This compound also came in with a growth, % of control in experiment [4] of 17.6%. In experiment [5], the cell viability, % of control (lower = more cytotoxic) is 32.5%. In experiment [6], this compound showed a viability (% of control) of 78.5%. Besides, the Potency entry in experiment [7] and in [8] was “inactive” in each case. Also, the Potency in [9] was 18.7 µM (active); in experiment [10] it was 20.9 µM (active); in experiment [11] it was 18.7 µM (active).

On to `CC1(COc2ccc3c(c2)ncn3-c2ccc3cccc(N4CCC(N)CC4)c3n2)COC1`, for which the parasite growth, % of DMSO control in [1] was determined as 5.45%. Further, the parasite growth, % of control (lower = inhibition) in [3] is 14.5%. In [4], this compound had a growth, % of control of 4.9%. For the same compound, the cell viability, % of control (lower = more cytotoxic) in experiment [5] turned out to be 5.87%. In [6], this compound gave a viability (% of control) of 3.06%. Also, the Potency result in experiment [7], in experiment [8], in experiment [9], in [10] and in experiment [11] was “inactive” throughout.

In experiment [1], `CCCCC[C@H](O)C=C[C@H]1[C@H](O)CC(=O)[C@H]1CC=CCCCC(=O)O` had a parasite growth, % of DMSO control of 86%. The compound also showed a parasite growth remaining, % of DMSO control (lower = more inhibition) in experiment [2] of 11.2%. Besides, the parasite growth, % of control (lower = inhibition) in experiment [3] amounted to 56.3%. The growth, % of control in experiment [4] was 103%. The cell viability, % of control (lower = more cytotoxic) in experiment [5] was determined as 31.5%. The compound further showed a viability (% of control) in experiment [6] of 23.7%. Further, the Potency entry in [7], in [8] and in experiment [9] was “inactive” throughout. In addition, the Potency in experiment [10] is 18.7 µM (active); in experiment [11], 20.9 µM (active).

As to `COc1cc2nc(-c3cc(F)ccc3O)nc(N[C@@H]3CNC[C@@H]3C(C)(C)O)c2cc1OC`, in [1], the parasite growth, % of DMSO control was 6.37%. Besides, in experiment [2], the parasite growth remaining, % of DMSO control (lower = more inhibition) came out at 6.09%. In addition, in experiment [3], the parasite growth, % of control (lower = inhibition) turned out to be 8.84%. This compound also displayed a growth, % of control in experiment [4] of 3.61%. In addition, in [5], the cell viability, % of control (lower = more cytotoxic) turned out to be 4.14%. This compound also gave a viability (% of control) in experiment [6] of 5.24%. Further, the Potency entry in experiment [7] and in experiment [8] was “inactive” in each case. For the same compound, the Potency in experiment [9] is 23.5 µM (active); in experiment [10] it was 20.9 µM (active).

Compound `C[C@@H](O)[C@H]1C(=O)N2C(C(=O)OCOC(=O)C(C)(C)C)=C(SC3CN(C4=NCCS4)C3)[C@H](C)[C@H]12` had a parasite growth, % of DMSO control in experiment [1] of 66%. Besides, in experiment [2], the parasite growth remaining, % of DMSO control (lower = more inhibition) was 99.9%. Also, the parasite growth, % of control (lower = inhibition) in experiment [3] is 107%. The growth, % of control in experiment [4] worked out at 104%. For the same compound, the cell viability, % of control (lower = more cytotoxic) in experiment [5] was found to be 58.2%. In [6], this compound showed a viability (% of control) of 39.5%. Moreover, the Potency entry in experiment [7], in experiment [8], in [9] and in experiment [10] was “inactive” throughout.

`O=S(=O)(NCCNCC=Cc1ccc(Br)cc1)c1cccc2cnccc12` gave a parasite growth, % of DMSO control in [1] of 35.6%. In [2], this compound came in with a parasite growth remaining, % of DMSO control (lower = more inhibition) of 19.2%. Also, in experiment [3], the parasite growth, % of control (lower = inhibition) was found to be 35.5%. Further, in experiment [4], the growth, % of control turned out to be 33.3%. In experiment [5], the cell viability, % of control (lower = more cytotoxic) was found to be 247%. This compound registered a viability (% of control) in experiment [6] of 57.7%. The Potency entry in [7] and in experiment [8] was “inactive” in each case. For the same compound, the Potency in experiment [9] and in experiment [10] was 2.64 µM (active) each time.

`CCOC(=O)N1CCN([N+]([O-])=NOc2cc(ON=[N+]([O-])N3CCN(C(=O)OCC)CC3)c([N+](=O)[O-])cc2[N+](=O)[O-])CC1` showed a parasite growth, % of DMSO control in experiment [1] of 56.9%. This compound returned a parasite growth remaining, % of DMSO control (lower = more inhibition) in experiment [2] of 45.7%. In addition, the parasite growth, % of control (lower = inhibition) in [3] was 49.8%. In experiment [4], this compound returned a growth, % of control of 48%. Further, the cell viability, % of control (lower = more cytotoxic) in experiment [5] amounted to 87.7%. This compound came in with a viability (% of control) in experiment [6] of 81.2%. Also, the Potency entry in [7], in experiment [8], in experiment [9] and in [10] was “inactive” throughout. For the same compound, the Potency in experiment [11] was 4.18 µM (active).

Turning to `CCOC(=O)[C@H]1O[C@H]1C(=O)N[C@@H](CC(C)C)C(=O)NCCC(C)C`, the parasite growth, % of DMSO control in experiment [1] turned out to be 15.6%. The compound further came in with a parasite growth remaining, % of DMSO control (lower = more inhibition) in experiment [2] of 12.9%. The parasite growth, % of control (lower = inhibition) in [3] was 15.6%. The compound further came in with a growth, % of control in [4] of 4.47%. For the same compound, the cell viability, % of control (lower = more cytotoxic) in [5] turned out to be 74.8%. Besides, the viability (% of control) in experiment [6] was determined as 95%. Moreover, the Potency entry in experiment [7], in experiment [8] and in [9] was “inactive” each time. Moreover, the results for the Potency in [10] and in [11] were 2.96 µM (active) and 18.7 µM (active), respectively.

For `Cc1ccc2c(=O)c3cccc(CC(=O)O)c3oc2c1C`, the parasite growth, % of DMSO control in [1] is 95.5%. In experiment [2], this compound came in with a parasite growth remaining, % of DMSO control (lower = more inhibition) of 94%. For the same compound, in [3], the parasite growth, % of control (lower = inhibition) was 76.8%. The same compound yielded a growth, % of control in [4] of 101%. Besides, the cell viability, % of control (lower = more cytotoxic) in experiment [5] was determined as 78%. The viability (% of control) in experiment [6] came to 50.1%. The Potency result in experiment [7] and in experiment [8] was “inactive” each time. Further, the Potency in experiment [9] and in experiment [10] was 18.7 µM (active) in each case.
